A-T KAP1 phos: potential ataxia-telangiectasia treatments restoring KAP-1 phosphorylation; 0.19% of 320,000 active; Potency, µM (doses to about 57.5 µM), for inactives: at the highest dose activation, usual class: activators; AID 485349; F2112 A-T fibroblasts, KAP-1 phosphorylation AlphaLISA; neocarzinostatin DNA damage 30 min before lysis; note: potency is the fitted concentration of half-maximal effect; % of control where 0% means no effect; nearly all actives have a fitted effect of over 45% in size
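hTERT-immortalized A-T patient fibroblasts (F2112), 500 cells/well in OPTI-MEM, 1% FBS, got compounds for 60 min, then NCS for 30 min at 37C. Lysates were then assayed for phospho-KAP-1 by AlphaLISA (anti-pKAP1 donor, anti-KAP1 acceptor beads), 6 hr at 25C.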
PTAP TSG101 blk: blocks PTAP/TSG101 interaction to inhibit HIV-1 budding; 340,000 tested, under 10 active; Fluorescence polarization, FITC-PTAP peptide / Tsg101 binding; Q99816; Potency, µM (top dose mostly 115 µM), for inactives: at the highest dose activity change, negative = inhibition, hits mostly inhibitors; active = well fitted inhibition curve with a large enough effect in the main read-out, with a control signal flat, not every such curve was filed as active; inconclusive = small, poorly fitted or top-dose-only effect, or effect the other way, or a change in a side signal; inactive = no such curve, though single readings can be large or run the other way; note: potency is the fitted concentration of half-maximal effect; % of control where 0% means no effect
Target sequence (Q99816 whole entry, looked up): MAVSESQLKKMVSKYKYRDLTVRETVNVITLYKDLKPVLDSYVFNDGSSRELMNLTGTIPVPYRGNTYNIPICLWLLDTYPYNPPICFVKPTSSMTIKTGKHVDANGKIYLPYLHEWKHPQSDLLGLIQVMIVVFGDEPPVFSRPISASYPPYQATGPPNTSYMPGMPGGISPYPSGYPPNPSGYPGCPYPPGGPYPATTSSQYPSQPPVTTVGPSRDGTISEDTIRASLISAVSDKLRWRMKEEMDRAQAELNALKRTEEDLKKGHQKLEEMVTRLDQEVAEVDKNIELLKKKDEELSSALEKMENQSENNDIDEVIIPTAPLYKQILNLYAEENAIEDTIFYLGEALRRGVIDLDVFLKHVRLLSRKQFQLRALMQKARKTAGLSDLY
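Steps: Tsg101 binding domain dispensed (10 uM final), compounds pinned in DMSO, FITC-labeled PTAP-motif peptide added (50 nM final); after 20 min binding at room temperature, polarization measured.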
CBFb RUNX1 block: CBF-beta/RUNX1 interaction disruption; Q01196+Q13951; AlphaScreen CBFb-His/RUNX1-biotin binding, biochemical; Potency, µM (highest dose often 59.8 µM), without a hit: at the top dose activity, negative = inhibition, usual class: inhibitors; 230,000 tested, under 10 active; AID 1477; note: % of control where 0% means no effect
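Bead-based AlphaScreen assay; binding partners His-tagged CBF-beta and biotinylated RUNX1 at 30 nM each. Compound exposure 15 min after a 20-min protein preincubation; bead step 90 min; all steps at room temperature.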
IMPase Li inh: membrane-permeable IMPase blocker, potentiated with lithium | CHO-M1 cells, IP1 TR-FRET (IP-One), carbachol + lithium | Potency, µM (titrated, usually from 59.4 µM), without a hit: at the highest dose activity, negative = IMPase inhibition, actives largely listed as inhibitors | 0.35% of 210,000 active | AID 1457;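 note: IP1 builds up when IMPase is blocked and the TR-FRET signal falls; potency is the fitted concentration of half-maximal effect; plate controls were basal vehicle for no effect and high inhibitor control for full effect; nearly all actives have a fitted effect of over 50% in size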
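Concentration–response in CHO-M1 cells, lithium-potentiated; 30 min at 37C. IP1 detected by competitive TR-FRET after 10 min lysis at RT. Hill-fitted AC50.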
Starred values were filed as active, the others as inactive; [ ] = dose if it differs, or a comment. The list is not random: actives were taken first. Their share in the collection is about 0.37%. Unless noted, calls come from the whole dose curve; as a rule, active = well fitted curve in the direction sought with a large enough effect; inconclusive = small, poorly fitted or top-dose-only effect, or another doubt; inactive = no such curve, though single readings can be large; an effect the other way counts as inactive or inconclusive.

`CCCn1nc(NC(=O)C2CCCO2)c2cc3ccc(C)cc3nc21` (stereo unspecified) gave A-T KAP1 phos 25.1µM*, PTAP TSG101 blk 1.7% and CBFb RUNX1 block 29.4%.
O=C(CCn1c(=O)[nH]c2ccsc2c1=O)Nc1ccc(F)c(F)c1 was read as A-T KAP1 phos 0.2%, PTAP TSG101 blk -8.6%, CBFb RUNX1 block -1.6% and IMPase Li inh 10µM*.
Screening COc1ccc(-c2oc3cccnc3c2/C=C/c2ccc(OC)c(OC)c2)cc1 returned A-T KAP1 phos 28.2µM* and PTAP TSG101 blk -0.1%.
`Cc1ccccc1NC(=O)C1CCN(c2cc(-c3ccccc3)nc3ncnn23)CC1` gave A-T KAP1 phos -0.7%, PTAP TSG101 blk -1.9%, CBFb RUNX1 block 3.3% and IMPase Li inh 8.91µM*.
COc1ccc(-n2c(-c3ccccc3)nc(=S)c3c2CCCC3)cc1 was read as A-T KAP1 phos -2.8%, PTAP TSG101 blk -3.2%, CBFb RUNX1 block -0.8% and IMPase Li inh -14.3%[38.3 µM].
S=c1nc[nH]c2c1[nH]c1ccccc12 was read as A-T KAP1 phos 2.7%, PTAP TSG101 blk -0.9%, CBFb RUNX1 block 8.1% and IMPase Li inh 4.47µM*.
For COc1ccc2sc(-c3ccc(SC)cc3)c(C#CC(C)(C)O)c2c1 the results were A-T KAP1 phos inconclusive and PTAP TSG101 blk 0.2%.
`Cc1ccccc1N=C1NC(=O)CC(c2ccccc2)S1` (stereo unspecified) gave A-T KAP1 phos -1.0%, PTAP TSG101 blk -4.9%, CBFb RUNX1 block -6.3% and IMPase Li inh 0.3%[38.3 µM].
For Cc1ccc2nc(SCC(=O)NCc3cccs3)c(C#N)cc2c1 the results were A-T KAP1 phos 1.2%, PTAP TSG101 blk -4.6%, CBFb RUNX1 block -1.9% and IMPase Li inh 12.6µM*.
Screening COc1cccc(NC(=O)CN(C)C(=O)c2cc(S(=O)(=O)N3CCCCC3)ccc2Cl)c1 returned A-T KAP1 phos 4.0% and PTAP TSG101 blk -4.0%.
For CCN1C(=O)c2cccc3c(N)ccc(c23)C1=O the results were A-T KAP1 phos 39.8µM* and PTAP TSG101 blk inconclusive.
`CCCCn1nnc(NC(=O)c2sc3cc(Cl)ccc3c2Cl)n1` gave A-T KAP1 phos 7.1%, PTAP TSG101 blk -5.6%, CBFb RUNX1 block 1.1% and IMPase Li inh 10µM*.
For O=C1OCCN1C(=O)[C@H]1[C@H](c2ccc(Cl)cc2)C(c2cccc(Cl)c2)=NN1c1ccccc1 the results were A-T KAP1 phos 35.5µM*, PTAP TSG101 blk 0.8%, CBFb RUNX1 block inconclusive and IMPase Li inh -8.3%.
Cc1c(NC(=O)c2cnn3c(C(F)(F)F)cc(-c4ccco4)nc23)c(=O)n(-c2ccccc2)n1C was read as A-T KAP1 phos 15.8µM*, PTAP TSG101 blk -7.4%, CBFb RUNX1 block -2.0% and IMPase Li inh 22.6%[38.3 µM].
`CCOC(=O)c1c(-c2ccc(C)cc2)csc1NC1=NS(=O)(=O)c2ccccc21` gave A-T KAP1 phos 0.9%, PTAP TSG101 blk -1.1%, CBFb RUNX1 block 5.9% and IMPase Li inh 11.2µM*.
Screening O=c1[nH]c(SCc2nc3ccccc3n2Cc2ccccc2)nc2ccccc12 returned A-T KAP1 phos 7.2%, PTAP TSG101 blk -5.7%, CBFb RUNX1 block -3.1% and IMPase Li inh 7.94µM*.
`COc1cc2nc(/C=C/c3cc(OC)c(OC)c(OC)c3)sc2cc1SC` gave A-T KAP1 phos 14.7%, PTAP TSG101 blk -2.0%, CBFb RUNX1 block inconclusive and IMPase Li inh -16.0%.
`CCc1noc(C)c1C(=O)NCCc1c[nH]c2ccccc12` gave A-T KAP1 phos -3.3% and PTAP TSG101 blk -1.5%.
`COC(=O)c1cc(Br)c(=O)n(-c2ccccn2)c1` gave A-T KAP1 phos 9.4%, PTAP TSG101 blk -2.6%, CBFb RUNX1 block 2.0% and IMPase Li inh -11.3%[38.3 µM].
COc1ccc(CC(=O)Nc2ccc(-c3noc(-c4ccccc4OC)n3)cc2)cc1 was read as PTAP TSG101 blk -2.6%, CBFb RUNX1 block -22.1% and IMPase Li inh 11.2µM*.
Screening COc1cccc2c(=S)c(CCC(C)=O)c(C)[nH]c12 returned A-T KAP1 phos 15.5%, PTAP TSG101 blk -5.2%, CBFb RUNX1 block 4.8% and IMPase Li inh 10µM*.
COc1ccc(C(=O)OCC(=O)Nc2c(C)cccc2C)c(OC)c1OC was read as A-T KAP1 phos -2.8% and PTAP TSG101 blk 1.6%.
S=C1NC2=C(CCC/C2=C\c2ccccc2)C(c2ccccc2)N1 (stereo unspecified) was read as A-T KAP1 phos -7.5%, PTAP TSG101 blk 0.1%, CBFb RUNX1 block -11.8% and IMPase Li inh 2.1%.
`C=CCN1C(=O)/C(=C2/Sc3ccc(OC)cc3N2C)SC1=NCc1ccccc1` gave A-T KAP1 phos 0.6%, PTAP TSG101 blk -0.5%, CBFb RUNX1 block -14.9% and IMPase Li inh 2µM*.
`C=CCC1NCCc2c(Br)cccc21` (stereo unspecified) gave A-T KAP1 phos 5.1%, PTAP TSG101 blk -4.6%, CBFb RUNX1 block -7.1% and IMPase Li inh 1.3%.
For COc1ccc2sc(-c3ccc(SC)cc3)c(C#CCO)c2c1 the results were A-T KAP1 phos 12.5% and PTAP TSG101 blk -3.9%.
For COc1ccccc1CCNC(=O)c1cc(-c2ccccn2)nc2ccccc12 the results were A-T KAP1 phos -0.1% and PTAP TSG101 blk -2.5%.
Screening COc1ccc(CC(=O)Nc2cccc(-c3nnc(-c4ccccc4)o3)c2)cc1OC returned A-T KAP1 phos 10.7%, PTAP TSG101 blk -2.9%, CBFb RUNX1 block inconclusive and IMPase Li inh 42.2%[38.3 µM].
O=C1OCCN1C(=O)[C@H]1[C@H](c2ccc(F)cc2)C(c2cccc(Cl)c2)=NN1c1ccccc1 was read as A-T KAP1 phos 30.1%, PTAP TSG101 blk -5.3%, CBFb RUNX1 block inconclusive and IMPase Li inh 1.4%.
C=CCN1C(=O)/C(=C2/Sc3ccc(OC)cc3N2C)SC1=Nc1ccccc1 was read as A-T KAP1 phos -2.3%, PTAP TSG101 blk 1.2%, CBFb RUNX1 block 1.4% and IMPase Li inh inconclusive.
Screening O=C(O)c1cccc(OCCN2CCCC2=O)c1 returned A-T KAP1 phos -1.3% and PTAP TSG101 blk 0.1%.
`CCOC(=O)c1sc(NC(=O)c2sccc2C)cc1C` gave A-T KAP1 phos 3.4%, PTAP TSG101 blk -9.3%, CBFb RUNX1 block 6.7% and IMPase Li inh -3.0%[38.3 µM].
`CCCCn1c(N)c(NCc2ccccc2)c(=O)[nH]c1=O` gave A-T KAP1 phos inconclusive, PTAP TSG101 blk -1.6%, CBFb RUNX1 block 4.1% and IMPase Li inh 2.4%.
CCOc1cccc(-c2nnc(SCC(=O)Nc3cc(OC)cc(OC)c3)n2N)c1 was read as A-T KAP1 phos 14.6%, PTAP TSG101 blk -5.0%, CBFb RUNX1 block -4.7% and IMPase Li inh 25.1µM*.
COc1ccc(C(CNC(=O)C(Cc2ccccc2)NC(N)=O)N(C)C)cc1 (stereo unspecified) was read as A-T KAP1 phos 0.891µM* and PTAP TSG101 blk -6.5%.
Cn1c(NC(=O)c2ccccc2)c(-c2ccccn2)c(=O)c2ccccc21 was read as PTAP TSG101 blk 1.6%, CBFb RUNX1 block 14.5% and IMPase Li inh 22.4µM*.
CCn1nc(NC(=O)CC(C)C)c2cc3ccc(C)cc3nc21 was read as A-T KAP1 phos 20µM* and PTAP TSG101 blk 1.0%.
